Measurements: PubChem BioAssay (EPA / NIEHS)
Active and inactive are the calls of the source. The calls were made as follows: active = hit-call score of the fitted dose curve at least 0.9, where 1 is the maximum; inactive = score below 0.9.

read-out: Transforming growth factor beta 1 (TGFb1), TGFB1 (gene 7040); assay: BSK_BE3C_TGFb1: BioMAP Diversity Plus: BE3C Assay for Transforming growth factor beta 1 (TGFb1) Biomarker Activity (AID 2283036); settings: primary human bronchial epithelial cells; actives raise or lower the signal
Protocol: BSK_BE3C is a cell-based, multiplexed-readout assay that uses bronchial epithelial cell, a human lung primary cell, with measurements taken at 24 hours after chemical dosing in a 96-well plate.BSK_BE3C_TGFb1 is an assay component measured in the BSK_BE3C assay. It measures TGF-b1 antibody related to regulation of gene expression using ELISA technology.Data from the assay component BSK_BE3C_TGFb1 was analyzed into 1 assay endpoint. This assay endpoint, BSK_BE3C_TGFb1, was analyzed with bidirectional fitting relative to DMSO as the negative control and baseline of activity. Using a type of binding reporter, gain or loss-of-signal activity can be used to understand changes in the signaling as they relate to the gene TGFB1. Furthermore, this assay endpoint can be referred to as a primary readout, because this assay has produced multiple assay endpoints where this one serves a signaling function. To generalize the intended target to other relatable targets, this assay endpoint is annotated to the growth factor intended target family, where the subfamily is transforming growth factor beta.
The levels of cell surface (or secreted, indicated by the prefix "s") biomarker endpoints were measured by ELISA. Overt cytotoxicity to cells in confluent adherent cultures (all systems other than the BT system) was assessed by measuring total protein levels using sulforhodamine B (SRB) staining in parallel cultures at the time of biomarker measurements, indicated as SRB endpoints. For proliferation assays for adherent cell types, individual cell types are cultured at sub-confluence and relative cell numbers quantified by SRB staining at time points optimized for each system (48 h: 3C and CASM3C systems; 72 h: BT and HDF3CGF systems; 96 h: SAg system). SRB was performed by staining cells with 0.1% SRB after fixation with 10% TCA and reading wells at 560 nm.Viability and proliferation of PBMC (T cells) was quantified by Alamar Blue reduction for the SAg and BT systems. For PBMC viability (referred to as PBMC Cytotoxicity within the assay endpoint names), cells were plated (75,000/well in a 96-well plate) and then chemical samples added for 1 h before addition of activators, SEB and TSST-1 (20 ng/mL final concentration each). Cells were incubated for 90 h. Then, Alamar Blue (20 uL/well) (Invitrogen, Cat DAL1100) was added for 6 h, and the plates were read with a fluorescence microplate reader at 546/580 nm (excitation/emission). For PBMC proliferation, cells were plated and activated as above but incubated for only 16 h prior to addition of Alamar Blue. Plates were read after 6 h.

**Q.** With `Nc1ccc(Oc2ccc(N)cc2)cc1` as the compound, how does the outcome read?
**A.** inactive

**Q.** With `CC(C)(O)c1cnn2c(-c3ccc(F)c(-c4c(F)cccc4C#N)c3)cnc2n1` as the compound, how does the AC50 read?
**A.** 31.4 µM (active)

**Q.** With `c1ccc(NNc2ccccc2)cc1` as the compound, how does the outcome read?
**A.** inactive

**Q.** With `CCC[CH2][Sn]([Cl])([CH2]CCC)[CH2]CCC` as the compound, how does the AC50 read?
**A.** 0.147 µM (active)

**Q.** How did the outcome turn out when `O=P(OCCCl)(OCCCl)OCCCl` was run?
**A.** inactive

**Q.** For `CC(O)CCO` (stereo not given), which outcome is on record?
**A.** inactive

**Q.** Which outcome does the source give for `CC(C)(OOC(C)(C)c1ccccc1)c1ccccc1` here?
**A.** inactive

**Q.** With `CCC12COCN1COC2` as the compound, how does the outcome read?
**A.** inactive

**Q.** How did the outcome turn out when `CN(C)c1ccccc1` was run?
**A.** inactive

**Q.** With `c1ccc(C2CO2)cc1` (stereo not given) as the compound, how does the outcome read?
**A.** inactive

**Q.** Which outcome does the source give for `CS(=O)(=O)NC(=O)c1cc(Oc2ccc(C(F)(F)F)cc2Cl)ccc1[N+](=O)[O-]` here?
**A.** inactive

**Q.** `O=C(Oc1ccc(Br)cc1)N1CCN2CCC1CC2` was tested. Which outcome did it give?
**A.** inactive

**Q.** Which outcome does the source give for `COC(=O)c1ccccc1N` here?
**A.** inactive

**Q.** Which outcome does the source give for `O=[N+]([O-])C(Br)(CO)CO` here?
**A.** inactive

**Q.** `CCCCCCCCOC(=O)c1ccc(C(=O)OCCCCCCCC)c(C(=O)OCCCCCCCC)c1` was tested. Which outcome did it give?
**A.** inactive

**Q.** `CCCCCCCCn1sccc1=O` was tested. Which AC50 did it give?
**A.** 5.55 µM (active)

**Q.** For `CCCCOC(=O)c1ccccc1C(=O)OCc1ccccc1`, which outcome is on record?
**A.** inactive

**Q.** `CCN(CC)CCO` was tested. Which outcome did it give?
**A.** inactive

**Q.** `O=Cc1ccco1` was tested. Which outcome did it give?
**A.** inactive

**Q.** How did the outcome turn out when `CCOC(=O)[C@]1(c2ccccc2)Oc2ccccc2[C@@H]1N` was run?
**A.** inactive

**Q.** Which outcome does the source give for `c1ccc2c(c1)-c1cccc3cccc-2c13` here?
**A.** inactive

**Q.** Which outcome does the source give for `N#CC(Br)Br` here?
**A.** inactive

**Q.** Which outcome does the source give for `Cc1ccc(N=C=O)cc1N=C=O` here?
**A.** inactive

**Q.** Which AC50 does the source give for `CCNS(=O)(=O)C(F)(F)C(F)(F)C(F)(F)C(F)(F)C(F)(F)C(F)(F)C(F)(F)C(F)(F)F` here?
**A.** 12 µM (active)

**Q.** For `O=C(O)C1C2CCC(O2)C1C(=O)O` (stereo not given), which AC50 is on record?
**A.** 18.6 µM (active)

**Q.** How did the AC50 turn out when `ClC1=C(Cl)C2(Cl)C3C(Cl)C=CC3C1(Cl)C2(Cl)Cl` (stereo not given) was run?
**A.** 20 µM (active)

**Q.** For `CCCCCOC(=O)c1ccccc1C(=O)OCCCCC`, which outcome is on record?
**A.** inactive

**Q.** Which outcome does the source give for `c1ccc2c(c1)oc1ccccc12` here?
**A.** inactive

**Q.** `O=[N+]([O-])c1ccc(Oc2ccc(Cl)cc2Cl)cc1` was tested. Which outcome did it give?
**A.** inactive

**Q.** For `Nc1ccc(N=Nc2ccccc2)cc1`, which outcome is on record?
**A.** inactive

**Q.** How did the outcome turn out when `Nc1ccc([N+](=O)[O-])cc1` was run?
**A.** inactive

**Q.** Which outcome does the source give for `COP(=S)(OC)SCN1C(=O)c2ccccc2C1=O` here?
**A.** inactive

**Q.** How did the outcome turn out when `CC(C)N(Cc1ccccc1)C(=O)C(C)(C)C` was run?
**A.** inactive

**Q.** With `CCN(CC)N=O` as the compound, how does the outcome read?
**A.** inactive

**Q.** How did the outcome turn out when `CCOc1cccc(C2(N3CCN(c4ccccc4)CC3)CCC(C)CC2)c1` (stereo not given) was run?
**A.** inactive

**Q.** For `c1ccc(N=Nc2ccccc2)cc1`, which outcome is on record?
**A.** inactive

**Q.** `CC(C)(C)OOC(C)(C)CCC(C)(C)OOC(C)(C)C` was tested. Which outcome did it give?
**A.** inactive

**Q.** With `[Cl-].[Cl-].[Hg+2]` as the compound, how does the AC50 read?
**A.** 30.9 µM (active)

**Q.** How did the outcome turn out when `[O-][Cl+]O` was run?
**A.** inactive

**Q.** `OCCOCCO` was tested. Which outcome did it give?
**A.** inactive
